Results on nine compounds are retold here after PubChem BioAssay (Tox21).

Assay [1] in a line: qHTS assay to identify small molecule antagonists of the estrogen related receptor (ERR) signaling pathway from Tox21 library - cell viability counter screen (AID 1224834). Further: nearly all actives have a fitted effect of over 30% in size. A digest of the protocol: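 Counter screen run in ERR cells (2,000 cells/well): cells pre-incubated 6 h, then treated with compounds for 17.5 h at 37 C. Fluorescence was read 30 min after CellTiter-Fluor addition.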

Assay [2] deals with Luciferin 4-monooxygenase (Photinus pyralis) (UniProt P08659). Nature of the assay: qHTS assay to identify small molecule inhibitors of firefly luciferase (AID 1224835). Further: nearly all actives have a fitted effect of over 25% in size. The method, boiled down:
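Inhibition of purified Photinus luciferase is measured by luminescence. Substrate levels (D-luciferin, ATP) sit at their KM values. Each compound is tested in a concentration series.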

Assay [3] is described as follows: qHTS assay to identify small molecule agonists of the constitutive androstane receptor (CAR) signaling pathway - cell viability counter screen (AID 1224836). Further: nearly all actives have a fitted effect of over 45% in size. The method, boiled down: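 Compound titrations (15 concentrations) went onto HepG2-CYP2B6-hCAR cells 4 h after seeding, alongside PK11195 at a final 0.75 uM; a 23 h, 37 C/5% CO2 incubation preceded CellTiter-Fluor viability measurement.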

Assay [4] can be described thus: qHTS assay to identify small molecule antagonists of the constitutive androstane receptor (CAR) signaling pathway - cell viability counter screen (AID 1224837). Further: nearly all actives have a fitted effect of over 45% in size. The method, boiled down: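 CITCO at 50 nM final was added alongside compounds (15 concentrations) to double-stable hCAR/CYP2B6-2.2kb HepG2 cells. Following 23 hr at 37 C, cell viability was quantified by CellTiter-Fluor fluorescence intensity.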

In assay [5] the target is Nuclear receptor subfamily 1 group I member 3 (Homo sapiens) (UniProt Q14994). The assay can be described thus: qHTS assay to identify small molecule antagonists of the constitutive androstane receptor (CAR) signaling pathway (AID 1224838). Further: nearly all actives have a fitted effect of over 40% in size. Further: potency means the concentration at half of the fitted maximal effect. A digest of the protocol:
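Inhibition of CITCO-driven (50 nM final) CYP2B6 reporter expression is measured in HepG2 cells stably carrying hCAR. Fifteen compound concentrations are applied for 24 h at 37 C, followed by luciferase luminescence.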

For assay [6] the target is unchanged. The assay can be described thus: qHTS assay to identify small molecule agonists of the constitutive androstane receptor (CAR) signaling pathway (AID 1224839). Further: nearly all actives have a fitted effect of over 15% in size. The method, boiled down: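 In this screen, CAR-driven CYP2B6 promoter activity is measured by luminescence in HepG2-CYP2B6-hCAR cells after 24 h with test compounds and 0.75 uM PK11195 (final concentration).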

Assay [7] deals with Thyrotropin receptor (Homo sapiens) (UniProt P16473). Nature of the assay: qHTS assay to identify small molecule agonists of the thyroid stimulating hormone receptor (TSHR) signaling pathway (AID 1224843; calls by dose curve; further: nearly all actives have a fitted effect of over 45% in size). A digest of the protocol: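 A cell-based cAMP HTRF format was run in TSHR-transfected HEK293 cells, 800 per well. Treatment: 30 min, room temperature. Detection: 1 h with labelled cAMP and anti-cAMP cryptate. Concentration-response over 15 points, three replicates.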

A short description of assay [8]: qHTS assay to identify small molecule agonists of the hypoxia (HIF-1) signaling pathway - cell viability counter screen (AID 1224844; calls by dose curve; further: nearly all actives have a fitted effect of over 50% in size). A digest of the protocol: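 In this counter screen, HRE-bla ME-180 cell viability after 17 hrs of compound exposure at 37C was read by CellTiter-Glo luminescence, multiplexed with the beta-lactamase reporter measurement.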
Assay [9] can be described thus: qHTS assay to identify small molecule agonists of H2AX (AID 1224845; active means well fitted activation curve with a large enough effect in the signal ratio in the repeat runs, not every such curve was filed as active; the % refers to the signal ratio). The method, boiled down: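 Phospho-H2AX Ser139 measured by HTRF (ex 320 nm; em 665 and 620 nm) after 24 hr antibody incubation. Compounds, 15 concentrations, 0.76% DMSO, were applied to CHO-K1 cells for 3hr at 37C before lysis.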
A short description of assay [10]: qHTS assay to identify small molecule agonists of the hypoxia (HIF-1) signaling pathway (AID 1224846; active means well fitted activation curve with a large enough effect in the signal ratio in the repeat runs, not every such curve was filed as active; the % refers to the signal ratio). The method, boiled down:
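ME-180 HRE-bla reporter cells; compounds in DMSO, 17 h at 37C; read-out beta-lactamase via CCF4-AM FRET.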

Assay [11] is described as follows: qHTS RealTime-Glo MT Cell Viability Assay in HepG2 cells - 24 hour (AID 1224867). Further: nearly all actives have a fitted effect of over 50% in size. The method, boiled down: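 Cell number in HepG2 cultures estimated from NanoLuc luminescence generated by metabolic reduction of a prosubstrate by living cells. The homogeneous, nonlytic format allowed repeated reads at 0, 8, 16, 24, 32 and 40 h of compound exposure.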
The nature of assay [12]: qHTS RealTime-Glo MT Cell Viability Assay in HEK293 cells - 32 hour (AID 1224868). Further: top concentration of the series differs between compounds; nearly all actives have a fitted effect of over 50% in size. A digest of the protocol:
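Homogeneous bioluminescent viability format in HEK293 cells (600 cells/well). Following 5 h at 37 C/5% CO2, 23 nL compound was pintooled; the signal was measured repeatedly during 40 h incubation.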

The nature of assay [13]: qHTS assay to identify small molecule agonists of the estrogen related receptor signaling pathway with the pleiotropic PPARgamma coactivator (PGC) (AID 1224823). The method, boiled down: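 Luminescence readout (One-Glo, 30 min RT) from PGC/ERR cell line treated 18 h at 37 C with pin-tool-delivered DMSO compound solutions; cells plated 6 h before dosing. Quantitative HTS format.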

A short description of assay [14]: qHTS assay to identify small molecule antagonists of the estrogen related receptor signaling pathway with the pleiotropic PPARgamma coactivator (PGC) from Tox21 10K library - cell viability counter screen (AID 1224840; active means well fitted cell-killing curve with a large enough effect in the repeat runs, not every such curve was filed as active; further: nearly all actives have a fitted effect of over 40% in size). A digest of the protocol:
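Readout: fluorescence intensity from CellTiter-Fluor after 30 min at 37 C/5% CO2. Preceded by 17.5 h treatment of PGC/ERR cells with DMSO-dissolved compounds, added 6 h post-seeding.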

Assay [15] is described as follows: qHTS assay to identify small molecule antagonists of the estrogen related receptor signaling pathway with the pleiotropic PPARgamma coactivator (PGC) from Tox21 10K library (AID 1224841; call rule not given here; further: actives are mostly falling curves and most rising ones were filed inactive; nearly all actives have a fitted effect of over 50% in size). The method, boiled down:
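One-Glo luminescence, measured after half an hour at room temperature, quantified reporter output of PGC/ERR cells. These had been plated at 2,000 per well, incubated 6 h, dosed with compounds in DMSO, then kept 18 h at 37 C.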

Assay [16] is described as follows: qHTS assay to identify small molecule agonists of the estrogen related receptor signaling pathway with the pleiotropic PPARgamma coactivator (PGC) from Tox21 10K library (AID 1224842). Further: nearly all actives have a fitted effect of over 15% in size. A digest of the protocol:
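Luminescence from One-Glo (30 min, room temperature) measured after PGC/ERR cells had 18 h at 37 C with pinned compound (23 nL in DMSO). Cells had been seeded at 2,000 per well and pre-incubated 6 h.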

A short description of assay [17]: qHTS assay to identify small molecule antagonists of the estrogen related receptor (ERR) signaling pathway from Tox21 library (AID 1224848). Further: nearly all actives have a fitted effect of over 50% in size. The method, boiled down: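 ERR cell line, 2,000 cells/well. 6 h settle, then compound (DMSO) added; 18 h at 37 C; ONE-Glo luminescence after 30 min RT.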
A short description of assay [18]: qHTS assay to identify small molecule agonists of the estrogen related receptor (ERR) signaling pathway from Tox21 library (AID 1224849; calls by dose curve; further: nearly all actives have a fitted effect of over 15% in size). To be noted: ERR reporter cell line, ONE-Glo luciferase, 18 h. A digest of the protocol:
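Luciferase activity in ERR pathway reporter cells served as the agonist readout; exposure lasted 18 h at 37 C, with ONE-Glo detection after 30 min at room temperature.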

Assay [19] in a line: A CellTox Green Cytotoxicity Assay to monitor cytotoxicity in HEK293 cells - 0 hour (AID 1224869). Further: nearly all actives have a fitted effect of over 50% in size. Further: potency means the concentration at half of the fitted maximal effect. A digest of the protocol: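 Real-time, in one plate: 600 HEK293 cells/well with dead-cell DNA dye, pinned compound after 5 h, 37 C incubation over 40 h; viable cells give no appreciable fluorescence.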
Assay [20] can be described thus: qHTS assay to identify small molecule agonists of H2AX - cell viability counter screen (AID 1224847; calls by dose curve; further: top concentration of the series differs between compounds; nearly all actives have a fitted effect of over 30% in size). A digest of the protocol: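 Read-out: CellTiter-Glo luminescence, 30 min RT. Cells: wild-type CHO-K1, 1000/well, 10% FBS, plated overnight at 37C. Treatment: 15 concentrations, 3 hr, 37C, 0.76% DMSO.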

Values joined by “and” are separate entries in the source; they are usually repeats but may differ in a detail not shown here. Equal entries are not always repeated. Results filed as inconclusive are left out. Some compounds were tested as several samples or in several runs, with calls that do not always agree. Active and inactive are the calls of the source. Unless noted, the call rests on the fitted dose curve; in most records, active means well fitted curve in the direction sought with a large enough effect in the repeat runs; inconclusive means weak or mixed curves; inactive means no such curve, though single readings can be large; an effect the other way counts as inactive or inconclusive.
On the % scale 0 is the no-effect control and ±100 the full control effect.

Sequence of Thyrotropin receptor (Homo sapiens) (P16473 whole entry, looked up): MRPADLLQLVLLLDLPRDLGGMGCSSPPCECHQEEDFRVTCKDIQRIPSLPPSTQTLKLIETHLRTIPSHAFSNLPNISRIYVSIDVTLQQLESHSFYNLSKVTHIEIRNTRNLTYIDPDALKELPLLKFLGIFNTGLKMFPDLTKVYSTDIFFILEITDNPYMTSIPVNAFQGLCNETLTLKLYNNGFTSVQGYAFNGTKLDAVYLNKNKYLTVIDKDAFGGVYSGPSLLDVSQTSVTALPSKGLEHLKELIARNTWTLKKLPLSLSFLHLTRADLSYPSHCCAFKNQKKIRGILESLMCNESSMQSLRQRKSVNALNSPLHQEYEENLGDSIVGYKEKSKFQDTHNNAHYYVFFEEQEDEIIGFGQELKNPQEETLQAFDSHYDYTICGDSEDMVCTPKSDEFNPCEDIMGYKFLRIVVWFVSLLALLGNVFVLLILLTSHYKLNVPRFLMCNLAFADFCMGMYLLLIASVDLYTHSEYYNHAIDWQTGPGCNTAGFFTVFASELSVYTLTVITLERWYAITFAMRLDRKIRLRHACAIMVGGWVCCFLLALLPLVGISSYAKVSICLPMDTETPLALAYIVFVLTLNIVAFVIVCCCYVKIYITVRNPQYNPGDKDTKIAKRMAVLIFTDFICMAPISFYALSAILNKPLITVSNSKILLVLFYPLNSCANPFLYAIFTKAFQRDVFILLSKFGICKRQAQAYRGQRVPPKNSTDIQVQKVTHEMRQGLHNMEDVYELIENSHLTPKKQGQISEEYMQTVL
Sequence of Nuclear receptor subfamily 1 group I member 3 (Homo sapiens) (Q14994 whole entry, looked up): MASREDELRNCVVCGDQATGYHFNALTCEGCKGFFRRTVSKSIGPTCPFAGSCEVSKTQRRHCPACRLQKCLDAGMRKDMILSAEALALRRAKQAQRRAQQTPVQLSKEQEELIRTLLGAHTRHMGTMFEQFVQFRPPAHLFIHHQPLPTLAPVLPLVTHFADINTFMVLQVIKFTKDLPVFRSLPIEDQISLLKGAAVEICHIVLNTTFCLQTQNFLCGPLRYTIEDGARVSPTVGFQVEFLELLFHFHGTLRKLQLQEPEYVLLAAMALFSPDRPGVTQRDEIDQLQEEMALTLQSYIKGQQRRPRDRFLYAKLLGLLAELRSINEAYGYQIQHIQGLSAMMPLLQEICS
Sequence of Luciferin 4-monooxygenase (Photinus pyralis) (P08659 whole entry, looked up): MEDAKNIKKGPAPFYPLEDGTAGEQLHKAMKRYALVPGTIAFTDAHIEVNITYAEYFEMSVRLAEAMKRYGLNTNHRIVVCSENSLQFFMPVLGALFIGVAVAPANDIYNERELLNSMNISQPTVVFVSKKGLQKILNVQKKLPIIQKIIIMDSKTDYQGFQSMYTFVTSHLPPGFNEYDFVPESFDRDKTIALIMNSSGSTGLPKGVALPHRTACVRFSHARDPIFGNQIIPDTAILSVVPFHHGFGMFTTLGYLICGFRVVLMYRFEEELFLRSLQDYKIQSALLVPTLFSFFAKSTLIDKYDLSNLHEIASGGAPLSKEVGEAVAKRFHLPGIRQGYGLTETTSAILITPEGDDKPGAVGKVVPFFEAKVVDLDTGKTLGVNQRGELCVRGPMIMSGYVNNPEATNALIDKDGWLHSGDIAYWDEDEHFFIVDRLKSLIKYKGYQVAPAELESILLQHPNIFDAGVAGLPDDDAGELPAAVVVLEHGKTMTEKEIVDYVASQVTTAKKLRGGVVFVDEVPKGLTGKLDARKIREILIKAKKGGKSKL

In the case of `Sc1ccccc1`, the Potency entry in [1], in assay [2], in assay [3], in [4], in [6] and in [7] was “inactive” each time. Also, the Potency entry in assay [8], in [9] and in assay [12] was “inactive” each time. For the same compound, in assay [5], the Potency was 62 µM (active) and inactive. In addition, the result in assay [10] and in assay [11] was inactive.
Regarding `CNC(=O)O/N=C/C(C)(C)S(C)=O` (stereo unspecified), the Potency result in assay [1], in assay [2], in assay [3], in assay [4], in assay [5] and in assay [6] was “inactive” throughout. For the same compound, the Potency entry in assay [7], in assay [8], in [9] and in assay [12] was “inactive” each time. In addition, the compound was called inactive in assay [10] and in [11].
In the case of `CC(C)c1cccc(C(C)C)c1O`, the call in assay [13] and in assay [11] was inactive. Further, the Potency result in assay [1], in assay [2], in assay [3], in [4], in [5] and in assay [14] was “inactive” throughout. In addition, the Potency result in assay [15], in [16], in assay [7], in assay [8], in assay [9] and in [17] was “inactive” in each case. The Potency entry in [12] was “inactive”. In addition, the activity change, positive = activation in assay [18] (at 42.5 µM (top of the series)) was -0.995% (inactive); in assay [18] (at 92.4 µM (top of the series)), -9.76% (inactive) and -27.6% (inactive). Also, the Potency result in assay [19] is “inactive and 38.9 µM (active)”.
`N#CN=C(N)N`: the Potency entry in assay [1], in [2], in assay [3], in assay [4], in [5] and in assay [6] was “inactive” throughout. The Potency entry in [14], in assay [7], in assay [9] and in assay [12] was “inactive” in each case. Further, the call in assay [10] and in assay [11] was inactive.
As to `C[C@]12CC[C@H](O)CC1=CC[C@@H]1[C@@H]2CC[C@]2(C)C(=O)CC[C@@H]12`, the Potency result in [1], in [2], in assay [3], in assay [4], in [5] and in assay [6] was “inactive” each time. Moreover, the Potency result in assay [7], in assay [8], in assay [9] and in assay [12] was “inactive” in each case. In addition, the call in [11] was inactive.
Take `OC[C@@H](O)[C@H]1O[C@@H]2O[C@H](C(Cl)(Cl)Cl)O[C@@H]2[C@H]1O`: the Potency result in [1], in [2], in [3], in assay [4], in assay [5] and in assay [6] was “inactive” throughout. Also, the Potency result in [15], in [16], in assay [7], in assay [9], in assay [17] and in [12] was “inactive” in each case. Further, the compound was classed as inactive in assay [10] and in assay [11]. Also, the activity change, positive = activation in assay [18] (at 92.4 µM (top of the series)) is 4.33% (inactive) and 6.3% (inactive).
With `CC12CC1(C)C(=O)N(c1cc(Cl)cc(Cl)c1)C2=O` (stereo unspecified), the Potency result in assay [1], in assay [2], in assay [3], in assay [4], in [5] and in assay [6] was “inactive” throughout. Besides, the Potency result in [14], in assay [8], in assay [9] and in assay [12] was “inactive” each time. Besides, the compound was classed as inactive in [10] and in assay [11].
Take `FC(F)(F)c1ccc(Cl)cc1`: the Potency entry in assay [1], in assay [2], in [3], in assay [4], in assay [5] and in [6] was “inactive” in each case. The Potency entry in assay [7], in assay [8], in assay [9], in [20], in assay [12] and in assay [19] was “inactive” throughout. Besides, the result in assay [10] and in [11] was inactive.
Consider `Cc1cccc(N)c1`, for which the Potency result in [1], in assay [2], in assay [3], in assay [4], in [5] and in assay [6] was “inactive” each time. For the same compound, the Potency entry in assay [14], in [15], in assay [16], in assay [8], in [9] and in assay [17] was “inactive” in each case. For the same compound, the Potency entry in [12] was “inactive”. In assay [18] (at 92.4 µM (top of the series)), the activity change, positive = activation was 7.86% (inactive) and 1.47% (inactive) and 12% (inactive). Also, the compound was called inactive in assay [11].
